In PubChem BioAssay AID932 (The Scripps Research Institute Molecular Screening Center, 2007) one finds activation (% of control) data, which are given here for 100 molecules.

Out of some 200,000 compounds screened, about 5,100 (2.5%) were called active.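 The calls were made as follows: active = activation above the screen-wide mean activation plus 3 SD (cut at about 130% in these data); inactive = the rest.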 The list comes from a sample in which actives are over-represented; it also holds similar structures and randomly drawn compounds.

The assay can be described thus: STAT1 signaling activators, primary screen, cell-based, HTS, luciferase reporter (AID 932).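 Also: raw ratio to IFN-gamma control signal so 100% means no change and 0% no light.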 Conditions: NIH 3T3 STAT1-luciferase reporter, IFN-gamma, luminescence; at 5.5 µM; stronger effect = higher value; 100% = IFN-gamma alone, no compound.
`O=c1[nH]n(-c2ccc([N+](=O)[O-])cc2)c(=O)c2ccccc12`: the activation (% of control) was 101% (inactive).

`O=C(O)c1ccc(NS(=O)(=O)c2ccc3c(c2)C(=O)c2cc(S(=O)(=O)Nc4ccc(C(=O)O)cc4)ccc2-3)cc1`: the activation (% of control) is 95.5% (inactive). With `NS(=O)(=O)c1ccc(NC(=O)COC(=O)c2ccc(Cl)nc2)cc1` the figure was 103% (inactive). On to `Cc1ccn(-c2cccc(-n3ccc(C)n3)n2)n1`, for which the activation (% of control) was 135% (active). For `COc1cccc(CC2(CO)CCN(Cc3cnc(-c4cccc(C)c4)nc3)CC2)c1`, the activation (% of control) is 99.5% (inactive). For the molecule `CN(CCC1CCOCC1)Cc1cn[nH]c1-c1ccc(-c2ccccc2)cc1`, the activation (% of control) is 115% (inactive).

With `COC(=O)c1ccc(NCC(=O)c2ccccc2)cc1`, the activation (% of control) is 133% (active).

Regarding `Cc1ccc(NC(=O)c2ccc(S(=O)(=O)NCC3CCCO3)cc2)cc1C` (stereo not given), the activation (% of control) was 103% (inactive). For `CC(=O)Nc1ccc(Nc2c3ccccc3nc3ccccc23)cc1`, the activation (% of control) is 137% (active). Consider `CCOc1ccc2nc(SC(CC)C(=O)Nc3cc(C)on3)sc2c1` (stereo not given), for which the activation (% of control) is 86.5% (inactive). With `COc1ccc(-n2cnc3cc(NCc4ccco4)ccc32)cc1` the figure was 137% (active); with `COCCNC(=O)C(OC(=O)c1cccs1)c1ccc(F)cc1` (stereo not given), 93.1% (inactive); with `CCC(=O)Nc1c(C)n[nH]c1C`, 102% (inactive).

For the molecule `O=C(Oc1cccc(N2C(=O)C3C4c5ccccc5C(c5ccccc54)C3C2=O)c1)c1ccco1` (stereo not given), the activation (% of control) was 102% (inactive).

Take `O=C(NCCc1ccccc1)c1ccc(OCCOc2ccccc2)cc1`: the activation (% of control) is 109% (inactive). For the molecule `O=C(C[n+]1ccccc1)N/N=C/c1ccc(O)cc1`, the activation (% of control) was 97.6% (inactive). With `CCOC(=O)N1CCN(C(=S)Nc2ccc(C)cc2C)CC1` the figure was 96.2% (inactive); with `CCc1ccc(CN(C)C(=O)CCc2nnc(-c3ccc(-c4ccccc4)cc3)o2)nc1`, 93.4% (inactive); with `Cc1oc2cc([N+](=O)[O-])c(O)c([N+](=O)[O-])c2c1C(=O)c1ccc(Br)cc1`, 94% (inactive).

As for `COC(=O)CSc1ccc2nnc(CCNS(=O)(=O)c3ccc(C)cc3)n2n1`, the activation (% of control) is 96.4% (inactive). Regarding `CN(C)/C=C/C(=O)c1cnc2sccn2c1=O`, the activation (% of control) was 105% (inactive). Take `Cc1ccc2sc(NNC(=O)c3ccc4c(c3)OCCO4)nc2c1C`: the activation (% of control) is 104% (inactive).

With `Cc1ccc(-c2cc(C(=O)N3CCc4ccccc4C3)no2)cc1`, the activation (% of control) was 97.3% (inactive). With `O=C(Nc1ccc(F)c([N+](=O)[O-])c1)C1CC(=O)N(Cc2ccccc2)C1` (stereo not given) the figure was 95.9% (inactive). Take `Cc1ccc(NCc2n[nH]c(=S)n2-c2ccccc2)cc1Cl`: the activation (% of control) is 114% (inactive).

As for `CC(C)Oc1ccc(Cc2n[nH]c(=S)n2Cc2ccccc2)cc1Cl`, the activation (% of control) was 90.5% (inactive). In the case of `COc1ccc(/C=C/C(=O)Nc2ccc3c(c2)OCCO3)cc1OC`, the activation (% of control) is 96.8% (inactive).

As for `Cc1cccc(NC(=O)Nc2cccc(Oc3c(F)c(F)c(F)c(F)c3F)c2)c1`, the activation (% of control) is 101% (inactive).

Consider `COc1ccc(-c2noc(-c3ccc(C)cc3)n2)cc1`, for which the activation (% of control) was 133% (active). Regarding `CC(Oc1ccccc1F)C(=O)NN` (stereo not given), the activation (% of control) was 98% (inactive). For `COc1ccc(-c2noc(-c3cccc(OC)c3OC)n2)cc1OC`, the activation (% of control) was 144% (active).

In the case of `[O-][n+]1onc2c1CCc1[nH]c(-c3ccccc3)nc1-2`, the activation (% of control) was 101% (inactive). Consider `COCc1ccc(C(=O)N2CCc3c([nH]c4ccccc34)C2c2ccccn2)s1` (stereo not given), for which the activation (% of control) is 94% (inactive). As to `COCCn1c(C)cc(C2=NNC(=Nc3ccc(F)cc3)SC2)c1C`, the activation (% of control) is 133% (active).

As for `O=C(Nc1ccc(Cl)cn1)Nc1cccs1`, the activation (% of control) is 123% (inactive). For the molecule `Cc1nc(-c2ccccc2)sc1C(=O)/C=C/N(C)C`, the activation (% of control) was 147% (active). For the molecule `C#CCOCCOCCOCCNc1nc(N2CCN(C(=O)[C@H](Cc3ccc(O)cc3)n3cc(C(N)CC(C)C)nn3)CC2)nc(N2CCN(C(=O)[C@H](CCC(=O)O)n3cc(C(N)[C@H](C)CC)nn3)CC2)n1` (stereo not given in full), the activation (% of control) is 99.5% (inactive).

For `Cc1nc(C)c(-c2csc(NCCc3ccccc3)n2)s1`, the activation (% of control) was 102% (inactive).

Regarding `CN(C)N(C)C(=O)C(O)(c1ccccc1)c1ccccc1`, the activation (% of control) is 93.5% (inactive). On to `COc1ccc(C(=S)Nc2ccccc2)cc1`, for which the activation (% of control) is 118% (inactive). In the case of `O=C(CCn1c(SCC(=O)c2ccccc2)nc2ccccc2c1=O)NCc1ccc(F)cc1`, the activation (% of control) is 94.6% (inactive). On to `COc1ccc(N2CCN(C(=O)COc3ccc4c(C)cc(=O)oc4c3)CC2)cc1`, for which the activation (% of control) is 93.8% (inactive). As to `Cc1ccccc1NCC(=O)N/N=C\c1ccc([N+](=O)[O-])s1`, the activation (% of control) is 92.7% (inactive).

`Nc1nnnn1CC(=O)N/N=C/c1ccc(-c2cccc(Cl)c2)o1`: the activation (% of control) is 94.7% (inactive). Turning to `CCCC(C)C(=O)NCc1ccncc1` (stereo not given), the activation (% of control) was 96.3% (inactive). With `COC(=O)[C@H]1Cc2cnoc2C[C@]1(C)C(=O)O` the figure was 106% (inactive); with `O=C(CCS(=O)(=O)c1cccc2nsnc12)N1CCN(c2ccccc2F)CC1`, 106% (inactive); with `O=C(CC1C(=O)NCCN1Cc1ccc(-c2ccccc2)cc1)NCC1CCOCC1` (stereo not given), 102% (inactive). On to `CCc1ccccc1NC(=O)CSc1nnc(-c2ccncc2)o1`, for which the activation (% of control) is 99.3% (inactive). `CCN(CC)C(=O)CSc1nc2ccccc2o1`: the activation (% of control) was 110% (inactive). As for `C=CCNC(=O)/C=C/c1ccc(C(C)C)cc1`, the activation (% of control) was 120% (inactive). Consider `COc1ccc2oc(=O)c(C(=O)N3CCCc4ccccc43)cc2c1`, for which the activation (% of control) is 97.1% (inactive). With `Oc1ccc(-c2csc(Nc3cccnc3)n2)cc1` the figure was 110% (inactive); with `Cc1ccc(/C=C/C(=O)Nc2cc(S(=O)(=O)N3CCCCCC3)ccc2OCC(F)(F)F)o1`, 139% (active); with `CC1COc2ccccc2N1C(=O)c1cccnc1Cl` (stereo not given), 98.3% (inactive). Take `Cc1ccc(NC(=O)OCc2cncs2)cc1`: the activation (% of control) is 118% (inactive). Consider `COc1ccc(-n2nnnc2SCC(=O)Nc2ccccc2)cc1`, for which the activation (% of control) is 99.3% (inactive). Consider `Brc1ccc(-c2nnc(-c3ccccc3)o2)o1`, for which the activation (% of control) was 138% (active). In the case of `O=C(Nc1ccc(Cl)cc1)c1ccsn1`, the activation (% of control) is 145% (active). With `Cc1cc(C)nc(NNC2=CC(=O)CC(C)(C)C2)n1` the figure was 115% (inactive); with `COc1ccc(OC)c(N=Cc2c(O)[nH]c3ccccc23)c1`, 115% (inactive).

Regarding `COc1ccc2nc(SCc3ccccc3)nc(C)c2c1`, the activation (% of control) was 188% (active).

With `CO/N=C(\N)c1ccc([N+](=O)[O-])cc1`, the activation (% of control) was 97.7% (inactive).

Turning to `O=C(NC1=NCCS1)c1ccc(Cl)s1`, the activation (% of control) was 141% (active). As for `Cc1cc(N/C=C\C(=O)c2ccc(Cl)c(Cl)c2)no1`, the activation (% of control) was 135% (active). Consider `COc1ccccc1CNC(=O)C1Cc2ccccc2C(=O)O1` (stereo not given), for which the activation (% of control) is 102% (inactive).

As for `Cc1cccc(-c2noc(-c3ccc(F)cc3)n2)c1`, the activation (% of control) was 152% (active). In the case of `Clc1cccc(N=C2NN=C(c3ccc4c(c3)OCCO4)CS2)c1`, the activation (% of control) was 148% (active). For the molecule `CCCCNC(=O)Nc1c(C)cc(SC#N)cc1C`, the activation (% of control) was 97.9% (inactive). On to `CCOC(=O)c1c(CN(C)C)n(-c2ccccc2)c2cc(Br)c(O)cc12`, for which the activation (% of control) was 101% (inactive).

In the case of `COc1ccc(-c2csc(N3CCN(Cc4ccc5c(c4)OCO5)CC3)n2)cc1`, the activation (% of control) is 101% (inactive). With `Cc1cccc(OC(=O)c2sc3ncn(C)c(=O)c3c2C)c1`, the activation (% of control) was 134% (active).

With `CCN(CC)S(=O)(=O)c1ccc(NC(=O)c2cccnc2Cl)c(NC(=O)c2cccnc2Cl)c1`, the activation (% of control) was 88.7% (inactive).

On to `COc1cc([C@H](Cc2ccccc2)NC(C)=O)oc(=O)c1`, for which the activation (% of control) is 96.8% (inactive). With `Fc1ccc2c(c1)C(c1cccnc1)=NNC(c1cccs1)=N2` the figure was 103% (inactive); with `COC(=O)COc1cccc2c(=O)n(CC(=O)NCCc3ccc(OC)c(OC)c3)ccc12`, 100% (inactive); with `CC(=O)c1cnc(-c2ccccc2)s1`, 116% (inactive).

With `Cc1ccc(N(CC(=O)Nc2cccc(N(C)S(C)(=O)=O)c2)S(C)(=O)=O)cc1`, the activation (% of control) was 92.8% (inactive).

Turning to `COc1ccc2c(c1)CCc1c(C(=O)Nc3c(C)n(C)n(-c4ccccc4)c3=O)noc1-2`, the activation (% of control) was 106% (inactive).

On to `CC(=O)c1cc(C#N)c(SCC(=O)Nc2nccs2)nc1C`, for which the activation (% of control) was 108% (inactive). As to `Cc1nc2ccc(NC(=O)C(F)(F)F)cc2o1`, the activation (% of control) was 95.8% (inactive).

Regarding `COc1ccc2c(c1)CC[C@@H]1[C@@H]2CC[C@]2(C)C(=O)CC[C@@H]12`, the activation (% of control) is 106% (inactive).

On to `O=C(c1ccc2c(c1)N(Cc1ccc(F)cc1)C(=O)c1ccccc1S2(=O)=O)N1CCN(c2ccccn2)CC1`, for which the activation (% of control) was 97.5% (inactive). As to `COC(=O)c1ccc(NCC(=O)N2CCCCCC2)cc1`, the activation (% of control) is 114% (inactive). As to `Cc1cc(Cl)ccc1OCc1nc(-c2ccncc2)no1`, the activation (% of control) was 151% (active). As to `Cc1[nH][nH]c(=O)c1C(c1ccc2c(c1)OCO2)c1c(C)[nH][nH]c1=O`, the activation (% of control) was 101% (inactive).

On to `CCc1nnc(NC(=O)c2cccc(S(=O)(=O)N(C)c3ccc(OC)cc3)c2)s1`, for which the activation (% of control) is 86.1% (inactive). With `CCOC(=O)Cc1csc(NC(=O)COc2ccc3c(C)cc(=O)oc3c2)n1` the figure was 102% (inactive). On to `CCOC(=O)C(C)n1cnc2sc(C)c(C)c2c1=O` (stereo not given), for which the activation (% of control) is 105% (inactive). Turning to `CCn1c(SCC(=O)N(C)C2CCS(=O)(=O)C2)nnc1-c1cccs1` (stereo not given), the activation (% of control) was 97.1% (inactive). Regarding `Cc1nc([N+](=O)[O-])cn1CC(=O)Nc1ccc2c(c1)OCO2`, the activation (% of control) was 101% (inactive). With `O=C1CSC(c2ccccc2)N1c1nc(-c2ccc(Cl)cc2Cl)cs1` (stereo not given) the figure was 102% (inactive); with `O=C(NCCc1c[nH]c2ccccc12)C(=O)NCC1CCCO1` (stereo not given), 109% (inactive); with `Fc1cccc(Cl)c1CSc1ccc(-c2ccco2)nn1`, 126% (inactive). With `CCOC(=O)c1ccccc1N1C(=O)C2Sc3[nH]c(=O)sc3C(/C=C/c3ccccc3)C2C1=O` (stereo not given) the figure was 114% (inactive). For `Cc1cccc(NC(=O)Nc2nnc(-c3ccccc3)o2)c1`, the activation (% of control) is 99.5% (inactive). With `Cc1ccc(C2NC(C(=O)O)CS2)cc1` (stereo not given), the activation (% of control) was 106% (inactive). As to `COc1ccc(C=Nc2cccc3ncccc23)cc1`, the activation (% of control) is 99.7% (inactive). Regarding `COc1ccc(-c2nc3cnccn3c2NC(C)(C)CC(C)(C)C)cc1O`, the activation (% of control) is 102% (inactive). With `O=C(Nc1ccc(Cl)cc1)C1c2cccc[n+]2CC(=O)N1Cc1ccc2c(c1)OCO2` (stereo not given) the figure was 101% (inactive).
